MCF10A rereplic – induces DNA re-replication in MCF 10a normal breast cells | MCF 10A DNA re-replication, Hoechst nuclear intensity, 48 h | Potency, µM (titrated, usually from 46.1 µM), without a hit: top-dose activity, positive = re-replication, actives largely listed as activators | 350,000 compounds, 2.9% hits; also: % of control where 0% means no effect; nearly all actives have a fitted effect of over 50% in size
KB-V1 MDR tox – KB-V1 MDR subline cytotoxicity | KB-V1 MDR cells viability, CellTiter-Glo, 72 h | Potency, µM (series often up to 46.1 µM), usual class: cytotoxic | 400,000 compounds, 3.4% hits; also: % is scaled to controls: 0 for no effect and ±100 for the full control effect; nearly all actives have a fitted effect of over 60% in size
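Following 72 h at 37 degrees C with compound, KB-V1 cell viability was read by CellTiter-Glo luminescence, medium being phenol-red-free DMEM plus 10% FBS; concentration-response parameters came from normalized, curve-fitted qHTS data.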
SW480 rereplic – induces DNA re-replication in SW480 colon adenocarcinoma cells. 340,000 compounds, 1.8% hits. Potency, µM (top dose mostly 46.1 µM), inactives show at the highest dose re-replication activation, usual class: activators. SW480 DNA re-replication, Hoechst DNA content imaging, 48 h; also: % of control where 0% means no effect; nearly all actives have a fitted effect of over 55% in size
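Hoechst fluorescence of nuclei (405 nm excitation, 500-530 nm emission) measured by plate-scanning imager after 48 hr compound exposure at 37 C; re-replication scored as increased number of nuclei with elevated intensity.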
HT1080NT lethal – kills 2HG-producing HT-1080-NT fibrosarcoma cells | HT-1080-NT fibrosarcoma viability, CellTiter-Glo ATP luminescence, 48 h | Potency, µM (top dose mostly 46.1 µM), inactives show top-dose activity, negative = less viability, hits mostly cytotoxic | 360,000 compounds, 1.6% hits;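 also: NT is the 2HG producing partner of a matched IDH1 knockdown line; 0% = DMSO-treated cells and -100% = media-only wells without cells; nearly all actives have a fitted effect of over 55% in size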
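Luminescent CellTiter-Glo readout after 48 hours of compound exposure at 37 degrees C defined viability of HT-1080-NT cells. Activity was normalized to DMSO wells and cell-free media wells; concentration-response curves were fitted and assigned curve classes.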
HT1080 IDH1KD tx – HT-1080 IDH1 knockdown cell toxicity (counter line) | HT-1080 IDH1 knockdown viability, ATP luminescence, 48 h | Potency, µM (highest dose often 46.1 µM), inactives show at the top dose activity, negative = toxicity, usual class: cytotoxic | 360,000 compounds, 2% hits | AID 686971;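 also: 0% = DMSO wells and -100% = cell-free medium wells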
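CellTiter-Glo luminescence after 48 h compound exposure at 37 degrees C of IDH1-knockdown HT-1080 cells in 5% FBS RPMI. %Activity scaled between DMSO wells and cell-free media wells, with curves fitted and assigned curve classes.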
KB-3-1 cytotox – kills parental KB-3-1 adenocarcinoma cells; KB-3-1 viability, CellTiter-Glo ATP luminescence, 72 h; Potency, µM (highest dose often 46.1 µM), actives largely listed as cytotoxic; 400,000 compounds, 1.4% hits; also: % is scaled to controls: 0 for no effect and ±100 for the full control effect; nearly all actives have a fitted effect of over 60% in size
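Cytotoxicity in the drug-sensitive parental line KB-3-1 was scored as loss of CellTiter-Glo luminescence following 72 h incubation with compound. Values come from curve fitting of normalized concentration-response data.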
* marks the source's active call; other numbers are inactive results; i = inactive; ? = inconclusive; · = no result given; ! = not confirmed by another sample; [ ] = remark or other dose. Most compounds without a hit are left out; they make up all but 8% or so of the library. Calls follow the shape of the dose curve; as a rule, active = well fitted curve in the direction sought with a large enough effect; inconclusive = small, poorly fitted or top-dose-only effect, or another doubt; inactive = no such curve, though single readings can be large; an effect the other way counts as inactive or inconclusive. Potency is read from the fitted curve at half-maximal effect.

SMILES | MCF10A rereplic | KB-V1 MDR tox | SW480 rereplic | HT1080NT lethal | HT1080 IDH1KD tx | KB-3-1 cytotox
CCc1ccc(NC(=O)CN(c2cccc(C)c2)S(C)(=O)=O)cc1 | -2% | ? | 2% | 6% | 5% | i
COc1ccc(S(=O)(=O)N2CCN(CC(=O)Nc3ccc(C)c(F)c3)CC2)cc1 | -2% | 6.5µM* | -4% | -1% | -14% | i
COc1ccc(C2=NN(C(=O)COc3ncnc4ccccc34)C(c3ccco3)C2)cc1 (centres undefined) | 16% | i | ? | -17% | ? | i
CCN(CC(=O)Nc1ccc(NC(C)=O)cc1)C(=O)/C=C/c1ccco1 | 3% | ? | -35% | 2% | -2% | i
CC(C)(C)NC(=S)NNC(=O)c1cccc(Br)c1 | -2% | 16µM* | 2% | 5% | -1% | ?
CCOC(=O)/C(=N\Nc1cccc(C(F)(F)F)c1)N1CCOCC1 | -11% | i | -87% | 0% | -2% | i
CCCNC(=O)c1ccc(COc2cccc3ccccc23)o1 | -3% | ? | -7% | 0% | 0% | i
O=C(C1=C[C@H](C2CC2)C[C@H](OCCCCO)O1)N1CCN(Cc2ccccc2)CC1 | -2% | i | -6% | -1% | 0% | i
CC1(Oc2ccc(Cl)cc2)CCN(Cc2ccc(-c3ccccn3)cc2)C1 (centres undefined) | · | i | · | -13% | -16% | i
COCCN1C(=O)/C(=C/c2ccc(OCc3ccc(C(=O)O)cc3)c(OC)c2)SC1=Nc1ccccc1 | ? | 21µM* | -693% | -22% | -17% | i
C=CCn1c(SCc2csc(C)n2)nc2sc3c(c2c1=O)CCC(C)C3 (centres undefined) | 21µM* | i | -1% | 1% | -10% | i
Cc1ccc(CSc2nc3ccccc3c(=O)n2C)cc1 | 18% | i | 2% | -23% | -14% | i
Cc1ccc(S(=O)(=O)c2c(N)n(CCN3CCOCC3)c3nc4ccccc4nc23)cc1C | ? | i | 20% | -7% | -3% | i
CNc1nc(C)c(C(=O)OCC(=O)OC)s1 | 0% | i | -5% | 0% | -7% | i
CN1CCN(CC(=O)N/N=C\c2c[nH]c3ccccc23)CC1 | 28% | · | 9% | · | · | ·
Cc1nc(Nc2nc3c(c(=O)[nH]2)CCC3)nc2ccccc12 | ? | ? | -85% | ? | ? | 5.8µM*
O=C(NCC(=O)N(c1ccccc1)C(C(=O)NC1CCCC1)c1ccncc1)c1cccs1 (centres undefined) | -8% | i | 11% | 10% | 4% | i
CC(C)(C)S(=O)N1Cc2cc(C(=O)NCc3ccc4c(c3)OCO4)nc(-c3cccc(-c4cc5ccccc5o4)c3)c2[C@@H]1CCO (some centres undefined) | · | i | · | 23µM* | ? | ?
OC(CN1CCOCC1)C12CC3CC(CC(C3)C1)C2 (centres undefined) | -1% | i | -2% | -1% | 16% | i
COc1ccc(CNC(=O)c2c(C)oc3c2C(=O)c2ccccc2C3=O)cc1 | 4.6µM* | i | 21µM* | ? | -10% | ?
Clc1ccc(C2=Nn3c(nnc3-c3n[nH]c4c3CCC4)SC2)cc1 | ? | 3.7µM* | 6.5µM* | 5.8µM* | 5.8µM* | 3.7µM*
COc1ccc(/C=C2\SC(=S)NC2=O)cc1OS(=O)(=O)c1ccc(NC(C)=O)cc1 | ? | i | 4% | 21µM* | 16µM* | i
COc1ccc(CNC(=O)CNC(c2ccccc2)c2ccccc2)cc1OC | 20% | 8.2µM* | -3% | -6% | -2% | i
Cc1oc(-c2ccc3c(c2)OCCO3)cc1C(=O)NCC(=O)O | -4% | i | 16% | -1% | -6% | i
COc1ccc2c(c1)CCC1(C)CC(=O)C(Br)=C21 (centres undefined) | · | 6.5µM* | · | -13% | -10% | ?
SMILES | MCF10A rereplic | KB-V1 MDR tox | SW480 rereplic | HT1080NT lethal | HT1080 IDH1KD tx | KB-3-1 cytotox
Cc1ccc(SC(CC(=O)c2ccc(F)cc2)C(=O)O)cc1 (centres undefined) | ? | i | -3% | 0% | 0% | i
O=C(c1ccco1)N1CCN(c2nc(C(F)(F)F)nc3c2nnn3Cc2ccccc2)CC1 | 16% | 2.3µM* | 17% | ? | ? | ?
COc1ccccc1NC(=O)N(CCN1CCOCC1)Cc1cc2cc(C)cc(C)c2[nH]c1=O | 13% | i | 4% | -4% | -11% | i
O=C(Nc1cccc(F)c1)C1CCN(c2nnnn2-c2ccccc2)CC1 | ? | ? | ? | 0% | -7% | ?
COc1ccc(CNC(=O)c2cc3cc(OC)ccc3oc2=O)cc1 | 16µM* | ? | -8% | -25% | ? | 15µM*!
COc1ccc(C(NC(=O)c2cccnc2)c2cc(Cl)c3cccnc3c2O)cc1OC (centres undefined) | 13µM* | 6.5µM* | ? | 21µM* | 12µM* | ?
COc1ccc(NC(=O)C2CCN(Cc3cnn(-c4ccccc4)c3-n3cccc3)CC2)cc1OC | -8% | ? | -5% | -16% | -15% | i
Cc1nc(NC(=O)c2ccc(Cl)cc2)sc1Cc1ccc2c(c1)OCO2 | 2.9µM* | 4.6µM* | 5.8µM* | 10µM* | 6.5µM* | 9.2µM*
Brc1ccc2[nH]c3c(N4CCc5ccccc5C4)ncnc3c2c1 | ? | i | ? | 18µM* | 23µM* | i
CCOc1ccc(C(=O)COC(=O)c2cc([N+](=O)[O-])ccc2N2CCOCC2)cc1 | ? | ? | 4.1µM* | ? | ? | ?
O=C(Nc1ccc(Cl)cc1)c1csc(-c2ccccc2)n1 | 23µM* | ? | 19% | -8% | 2% | i
Cc1ccc(S(=O)(=O)CC2CSc3nc4ccccc4n32)cc1 (centres undefined) | 0% | 0.52µM* | -9% | -7% | ? | 0.73µM*
O=C(c1ccncc1)c1ccc(N2CCN(C3CC(=O)N(Cc4cccs4)C3=O)CC2)cc1 (centres undefined) | -2% | i | -6% | 12µM* | -28% | ?
CC1CCCC(C)N1C(=O)CSc1nnc(-c2ccco2)n1C (centres undefined) | 2% | i | -6% | 9% | 0% | i
CCOC(=O)c1ccccc1NC(=O)N1CCCN(S(=O)(=O)c2ccc3c(ccn3CC)c2)CC1 | · | 15µM* | · | · | · | ?
COc1ccc(NC(=S)Nc2cc(-c3ccccc3)[nH]n2)cc1Cl | ? | i | ? | 13µM* | ? | i
COC(=O)c1ccc(Oc2nc(Nc3ccccc3)nc(N(C)C)n2)cc1 | ? | 15µM* | 13% | -1% | 5% | i
O=C(c1ccc(Cl)cc1)C(CN1CCCC1)c1ccccc1 (centres undefined) | 4.1µM* | i | ? | 18µM* | 21µM* | ?
CC(=O)c1ccc(N2CCN(C(=O)CNS(=O)(=O)c3ccc4c(c3)OCCCO4)CC2)c(F)c1 | 12% | ? | 2% | -2% | -1% | i
COc1ccccc1CNc1cc(-c2ccccc2)ccc1OC | ? | ? | 9% | 11% | 1% | i

Assay outcomes from PubChem BioAssay.
